# Screening results (PubChem)
# Sampled rows, rich in hits. Any-hit rate of the full collection: about 2.3%.
# Marburg entry inh – qHTS for inhibitors of binding or entry into cells for Marburg Virus | Marburg virus pseudotyped entry inhibition, cell reporter | Potency, µM (titrated, usually from 37.8 µM), for inactives: top-dose activity change, negative = inhibition, actives largely listed as inhibitors | 300,000 tested, 1.8% active; calls by dose curve; tested in HEK293 cells
# Lassa entry inh – qHTS for Inhibitors of binding or entry into cells for Lassa Virus; AID 540256, 2011; Potency, µM (doses to about 37.9 µM), inactives show at the top dose activity change, negative = inhibition, actives largely listed as inhibitors; 300,000 tested, 1.2% active; Lassa virus pseudotype entry inhibition, cell reporter; calls by dose curve; tested in HEK293 cells; note: nearly all actives have a fitted effect of over 50% in size
# AmpC inh no detg – qHTS Inhibitors of AmpC Beta-Lactamase (assay without detergent). Potency, µM (top dose mostly 57.1 µM), without a hit: at the highest dose activity change, negative = inhibition, most hits filed as inhibitors. 330,000 tested, 0.52% active. AmpC nitrocefin hydrolysis, absorbance 480 nm, 0.0001% Triton. AID 485341, 2010. P00811;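 note: plate controls were no compound for no effect and no enzyme for full effect; nearly all actives have a fitted effect of over 20% in size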
# Target sequence (P00811 whole entry, looked up): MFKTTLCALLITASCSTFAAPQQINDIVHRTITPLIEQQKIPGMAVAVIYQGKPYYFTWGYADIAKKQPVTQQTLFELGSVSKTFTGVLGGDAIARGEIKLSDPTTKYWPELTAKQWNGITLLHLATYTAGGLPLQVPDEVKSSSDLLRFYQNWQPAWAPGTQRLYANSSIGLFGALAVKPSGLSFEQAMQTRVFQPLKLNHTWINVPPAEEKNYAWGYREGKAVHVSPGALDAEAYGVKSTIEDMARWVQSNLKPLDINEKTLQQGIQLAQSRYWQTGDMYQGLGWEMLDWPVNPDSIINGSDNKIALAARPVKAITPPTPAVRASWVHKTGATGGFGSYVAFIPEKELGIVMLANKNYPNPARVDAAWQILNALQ
#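 20 mM phosphate pH 7.0 + 0.01% (detergent screen) or 0.0001% Triton X-100; 5.3 nM AmpC reagent; cpd preinc 15 min RT; nitrocefin (800 uM stock) to start; A480 q20 s × 4 min; Activity was normalised to no-enzyme and no-compound control wells.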
# AMA1-RON2 inh – qHTS for Inhibitors of AMA1-RON; Towards Development of Antimalarial Drug Lead: Primary Screen | AlphaScreen AMA1-biotinylated RON2 peptide binding | Potency, µM (top dose mostly 58.2 µM), for inactives: at the top dose activity change, negative = inhibition, hits mostly inhibitors | 360,000 tested, 0.2% active | AID 720542, 2013;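 note: 0% = vehicle wells and -100% = peptide control; nearly all actives have a fitted effect of over 45% in size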
#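 AMA1 (3D7) with his tag at 25 nM final met compounds first, then biotinylated RON2 peptide at 25 nM; detection used donor plus acceptor beads, 10 µg/mL apiece, read by AlphaScreen after 30 min at room temperature.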
# AmpC inh detg – qHTS Inhibitors of AmpC Beta-Lactamase (assay with detergent). P00811. AmpC hydrolysis of nitrocefin, absorbance 480 nm, 0.01% Triton. Potency, µM (highest dose often 114 µM), inactives show at the highest dose activity change, negative = inhibition, actives largely listed as inhibitors. 370,000 tested, 0.041% active. AID 485294, 2010;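 note: 0% = no-compound wells and -100% = no-enzyme wells; nearly all actives have a fitted effect of over 25% in size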
#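 20 mM phosphate pH 7.0 + 0.01% (detergent screen) or 0.0001% Triton X-100; 5.3 nM AmpC reagent; cpd preinc 15 min RT; nitrocefin (800 uM stock) to start; A480 q20 s × 4 min; Activity was normalised to no-enzyme and no-compound control wells.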
# * = called active by the depositor; ? = inconclusive; / = no result shown; [ ] = dose if it differs, or a comment. Unless noted, calls come from the whole dose curve; as a rule, active = well fitted curve in the direction sought with a large enough effect; inconclusive = small, poorly fitted or top-dose-only effect, or another doubt; inactive = no such curve, though single readings can be large; an effect the other way counts as inactive or inconclusive. Unless noted, % is set by controls: 0 for no effect and ±100 for the full control effect; potency is the fitted concentration of half-maximal effect.
SMILES,Marburg entry inh,Lassa entry inh,AmpC inh no detg,AMA1-RON2 inh,AmpC inh detg
O=[N+]([O-])c1ccccc1N/N=C1\CC2CC=CC12 (stereo not given),/,/,-34%,20µM*,6%
COC(=O)c1ccc(CN2C(=O)[C@@]3(CC(C)=CC[C@@H](COc4ccccc4)O3)c3ccccc32)cc1,9%[14.2 µM],/,/,/,/
O=C(CCc1ccc(F)c(F)c1)NC1CCCN(Cc2ccc(Cl)cc2)C1 (stereo not given),11µM*,-20%[46.1 µM],77%,-2%,-8%
O=C(NCCN1CCC(Cc2ccccc2)CC1)C1CCN(S(=O)(=O)N2CCC3(CC2)OCCO3)CC1,?,-21%,111%,9%,4%
O=C1[C@H]2[C@H]3[C@H](O)[C@H](O)C/C(=N\OC[C@@H](O)COCc4ccco4)[C@H]3CC[C@H]2C(=O)N1C[C@@H]1CCCO1,-1%[14.2 µM],/,/,/,/
Cc1cc(C(=O)N/N=C2\CC(=O)CC(C)(C)C2)c(C)n1-c1ccccc1,2.9µM*,20%,-22%,48%,4%
Cc1ccc(-n2nnnc2CNC(=O)c2ccc(F)cc2)cc1C,/,-5%[46.1 µM],/,/,17%
CNC(=O)c1c(NC(=O)c2cc(=O)c3cc(C)c(C)cc3o2)sc2c1CCCC2,?,22%[46.1 µM],/,/,-2%
COc1ccc(C(=O)/C=C/c2ccc(N(C)C)cc2)c(OC)c1,7.1µM*,10µM*,-13%,-4%,1%
CNc1ccccc(C(=O)/C=C/c2ccccc2OC)c1=O,11µM*,?,-44%,-1%,-12%
CC1CCc2c(nc3sc4c(c3c2N)CCCC4)C1 (stereo not given),11µM*,-27%[46.1 µM],-36%,-20%,-6%
Cc1ccc(-n2nnnc2SCC(=O)c2cc(C)n(-c3cc(C)on3)c2C)c(C)c1,-13%,1.5µM*,-1%,-6%,-13%
Nc1ccc(-c2nc3ccc(-c4nc5ccccc5o4)cc3[nH]2)cc1,7.1µM*,-29%,-14%,0%,?
CCOC(=O)C1(c2ccccc2)CCN(CCC(=O)Nc2ccc(OC)cc2)CC1,/,/,/,5%,/
Cc1cc(Nc2cccc(C(F)(F)F)c2)nc2ccc(NC(=O)c3cccnc3)cc12,/,?,/,/,14%
Cc1ccc(C)c(/C=N/n2cc(-c3ccccc3)[nH]c2=S)c1,-10%[46.1 µM],-7%,16µM*,31%,-13%
O=C(C=Cc1cccc([N+](=O)[O-])c1)c1ccccc1,-27%[14.2 µM],?,/,/,/
Cc1ccc(-n2ncc3c(SCc4ccccn4)ncnc32)c(C)c1,?,0.56µM*,149%,-9%,?
Nc1ccc(C(=O)N/N=C\c2cc(N=Nc3cccc4ccccc34)ccc2O)cc1,16µM*,?,-43%,32%,-6%
CCCNC(=O)OCCC12CC3CC(CC(C3)C1)C2,?,?,-12%,27%,2%
CCOC(=O)c1c(-c2ccccc2)oc2ccc(O)c(CN3CCCC3)c12,23µM*,?,0%,14%,?
Clc1ccccc1Cn1cccc1C1=NC(Cc2ccccc2)CO1 (stereo not given),-20%[46.1 µM],14%[46.1 µM],/,/,2%
COc1cccc2sc(Nc3nc4ccc(NC(C)=O)cc4s3)nc12,7.3µM*,?,6%,43%,3%
c1ccc(CC2=NCCN2)cc1,/,/,-13%,7%,-1%
CC(=O)[C@@]12C3[C@@H](CCN3C(=O)N[C@H]1c1ccccc1)[C@H]2c1ccccc1 (stereo not given in full),21%[14.2 µM],/,/,/,/
SMILES,Marburg entry inh,Lassa entry inh,AmpC inh no detg,AMA1-RON2 inh,AmpC inh detg
Cc1cc(C)cc(NCc2cc(=O)oc3cc(-c4ccccc4)c(O)cc23)c1,?,-6%,-53%,16%,?
Cc1ccc(NC(=O)Nc2cc(S(=O)(=O)N(C)C)ccc2C)cc1,/,/,25µM*,0%,-8%
COc1cccc(C(=O)Nc2ccc(-c3nc4ccccc4s3)cc2Cl)c1,/,8%[46.1 µM],/,/,-4%
CN=c1sc2ccccc2n1C[C@@H](O)COCc1ccco1,0%[46.1 µM],/,/,/,/
Cc1ccc(NS(=O)(=O)c2cc(NC(=O)c3ccc4c(c3)NC(=O)CS4)ccc2C)c(C)c1,10µM*,?,?,15%,-1%
Cc1nn(C(C)(C)C)c(OC(=O)c2cccs2)c1S(=O)(=O)c1ccccc1,?,11µM*,-22%,-3%,-8%
CC1CCN(Cc2c(C(=O)N/N=C/c3cc(Cl)ccc3O)nnn2-c2nonc2N)CC1,3.5µM*,?,-20%,71%,-11%
CCn1c(O)c(C(=O)C[C@@H]2NCCc3ccccc32)c(=O)n(CC)c1=S,-22%,/,/,/,/
CC(=O)NC(CCS(C)(=O)=O)C(=O)Nc1ccccc1 (stereo not given),/,/,5µM*,-2%,?
Cc1[nH]nc2c1[C@@H](CCc1ccccc1)C(C#N)=C(N)O2,3%,/,/,/,/
CC(C)(C)NC(=O)C(c1ccc(F)cc1)N(Cc1cccs1)C(=O)c1ccc(CN2CCOCC2)o1 (stereo not given),2.8µM*,8%,202%,10%,3%
COc1ccc(OC)c(NC(=O)Nc2cccc(OCc3cc(=O)n4cc(C)ccc4n3)c2)c1,/,10%[46.1 µM],/,/,0%
CCC(c1nnnn1CCc1ccccc1)N(Cc1ccco1)Cc1cc2cc(C)cc(C)c2[nH]c1=O (stereo not given),?,?,38%,-11%,?
CC(=O)c1ccc(OCc2cc(C(=O)N3CCN(C4CCCC4)C(=O)C3)no2)cc1,3%,3.2µM*,/,7%,/
O=C(CSc1nc(CCC2CCCC2)nc2ccccc12)NCc1ccc2c(c1)OCO2,13µM*,?,-23%,16%,-14%
C/C(=N\NC(=O)C1CCCN(S(=O)(=O)c2ccccc2)C1)c1ccncc1 (stereo not given),?,0%,-18%,13%,4%
Cc1ccc(NC(=O)COc2cccc(C)c2C)cc1S(=O)(=O)N1CCCCCC1,?,11µM*,-41%,0%,-11%
Cc1ccc(-c2noc(-c3ccc(N4CCN(C)CC4)c([N+](=O)[O-])c3)n2)cc1,9%[46.1 µM],23%[46.1 µM],/,/,22%
Cc1ccc(C)c(S(=O)(=O)ON2C(=O)c3ccccc3C2=O)c1,?,16%[46.1 µM],-13%,32%,50µM*
O=C(Nc1ccc(Cl)c(Cl)c1)c1cccc(S(=O)(=O)NCc2cccnc2)c1,?,13µM*,-17%,18%,-10%
Cc1cccc(CCNC(=O)c2nn(C)c3c2CSc2ccccc2-3)c1,-1%[46.1 µM],8%[46.1 µM],/,/,4%
CSc1ccc(/C=C/c2ccc3cccc(O)c3n2)cc1,2.5µM*,?,-50%,46%,6%
Cc1cc(OCc2nc(N)nc(N)c2-c2ccc(Cl)c(Cl)c2)ccc1[N+](=O)[O-],?,1µM*,/,?,/
CCC(=O)Nc1cccc(C(=O)/C=C/c2ccccc2)c1,?,10µM*,-17%,-6%,3%
Cc1cccc(Cn2c(N(C)CCO)nc3c2c(=O)[nH]c(=O)n3C)c1,/,/,11µM*,18%,?
CC(NC(=O)c1cccc(NC(=O)c2nsc3ccccc23)c1)c1ccccc1 (stereo not given),/,?,/,/,-3%
CCOc1ccc(C(=O)c2oc3ccccc3c2NC(=O)Cc2coc3ccc(CC)cc23)cc1,27%[46.1 µM],28%[46.1 µM],/,/,12%
CCOCCCN1C(=O)CN(C2CCCCCC2)C(=O)C1c1ccc(OC(C)C)c(OC)c1 (stereo not given),/,7%[46.1 µM],/,/,5%
